The AC50 is the concentration giving half of the maximal activity seen.

Several values for one entry are separate records, joined by “and”; a condition that tells them apart may be missing. Identical values can stand only once. Activity calls are given as the source filed them. The calls were made as follows: active = hit-call score of the fitted dose curve at least 0.9, where 1 is the maximum; inactive = score below 0.9.

This experiment is described as follows: CCTE_Shafer_MEA_dev_correlation_coefficient_mean: CCTE's Neural Network Formation Assay for Mean Correlation Coefficient, Shafer Lab (AID 2284093).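 As to AC50: well mean pairwise spike train correlation integrated as AUC over recording days 5 to 12.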 Here is the method:
CCTE_Shafer_MEA_dev assay is conducted using Axion Biosystems 48 well microelectrode array (MEA) plates and Maestro recording system. Each well of the MEA plate contains a grid of 16 microelectrodes embedded in the culture surface. Electrically active cells, such as neurons, can be cultured over the electrodes, and electrical activity in these cells can be recorded extracellularly. The spontaneous firing of neurons is captured from each electrode on a microsecond timescale providing both temporally and spatially precise data. […] The CCTE_Shafer_MEA_dev assay uses primary cultures of rat cortical neurons. Recordings are made on days post-plating 5, 7, 9 and 12. As these cultures mature over time, neural networks develop functional activity and form cohesive networks in which electrical activity can be highly coordinated. CCTE_Shafer_MEA_dev_correlation_coefficient_mean is 1 of 19 assay components of the CCTE_Shafer_MEA_dev assay. It measures the correlation coefficent of spikes (action potential firings) between every pair of electrodes in a well during a recording in a microelectrode array (MEA) using Axion Biosystems Maestro 768 channel amplifier with the AxIS adaptive spike detector. The pairwise correlations are averaged across active electrodes to report a well-mean value. To collapse across multiple recordings made on days post-plating 5, 7, 9 and 12, the trapezoidal area-under-the-curve of the component is calculated.Data from the assay component CCTE_Shafer_MEA_dev_correlation_coefficient_mean was analyzed into 1 assay endpoint. This assay endpoint, CCTE_Shafer_MEA_dev_correlation_coefficient_mean, was analyzed in the negative analysis fitting direction relative to DMSO as the negative control and baseline of activity. Using a type of functional reporter, gain or loss-of-signal activity can be used to understand electrical activity.
On the day prior to culture, each well was coated thoroughly with 150 uL of 0.05% polyethyleneimine (PEI, Sigma Cat P3143) in 50 mM HEPES (Sigma Cat H7523) at a pH of 8. The plate was incubated at 37C for one hour. PEI was rinsed out with 500 uL of sterile water three times. Plates were stored at 4C until the day of culture. This culture was plated at a seeding density of 1.5 x 10^5 cells/well on a 48-well MEA plate, prepared as described above. Cells were administered via a 25 uL media/laminin ([…]; Sigma Cat L2020-1MG) drop directly onto the microelectrode array, as adding the cells with the laminin results in better attachment than pre-coating with laminin. After 2 hours, an additional 475 uL of cortical media was added and the cells returned to the incubator. Exposure starts at day 0 of plating and is continued over twelve days of network development until the experiment is terminated. Cells are fed with fresh medium on DIV 5 and 9, following the recordings on those days. The entire volume of media in the well is exchanged and any vehicle or compound treatment is renewed. Complete details are found in OP-NHEERL/ISTD/SBB/TJS/2015-03-r0 (available on request, email shafer.tim@epa.gov). Measurement of the electrical activity is non-invasive, and recordings can be made from the same plate over multiple different days of the culture. In cortical neurons, this allows for the measurement of extracellular action potentials over the period during which networks form in the MEA plate.
For the compound `CC1(C)S[C@@H]2[C@H](NC(=O)[C@H](N)c3ccc(O)cc3)C(=O)N2[C@H]1C(=O)O`, the call was inactive. Take `[Cl-].[Cl-].[NH2-].[NH2-].[Pt+4]`: the call was inactive. In the case of `c1cc2ccc3ccc4ccc5cccc6c(c1)c2c3c4c56`, the result was inactive. For `NC(N)=Nc1nc(CSCCC(N)=NS(N)(=O)=O)cs1`, the result was inactive. For `CC[C@H](C)C(=O)O[C@H]1CCC=C2C=C[C@H](C)[C@H](CC[C@@H]3C[C@@H](O)CC(=O)O3)[C@H]21`, the concentration at half-maximal activity (AC50) is 571 nM (active) and 928 nM (active).

As for `CN(C)CCC(c1ccc(Cl)cc1)c1ccccn1` (stereo not given), the call was inactive. Take `Cc1c(O)cccc1C(=O)N[C@@H](CSc1ccccc1)[C@H](O)CN1C[C@H]2CCCC[C@H]2C[C@H]1C(=O)NC(C)(C)C`: the AC50 is 1.78 µM (active). Regarding `CC1(C)S[C@@H]2[C@H](NC(=O)[C@H](N)c3ccccc3)C(=O)N2[C@H]1C(=O)O`, the compound was classed as inactive. On to `C[C@H](CS)C(=O)N1CCC[C@H]1C(=O)O`, for which the outcome was inactive. For `C[C@@H]1C[C@H]2[C@@H]3CCC4=CC(=O)C=C[C@]4(C)[C@@]3(F)[C@@H](O)C[C@]2(C)[C@@]1(O)C(=O)CO`, the call was inactive. Consider `CNCCC(Oc1ccc(C(F)(F)F)cc1)c1ccccc1` (stereo not given), for which the half-maximal activity concentration (AC50) was 4.19 µM (active). With `CN(C)C(=O)C(CCN1CCC(O)(c2ccc(Cl)cc2)CC1)(c1ccccc1)c1ccccc1`, the AC50 was 1.35 µM (active) and 766 nM (active) and 2.54 µM (active).

Turning to `c1ccc2cc3c4ccccc4c4ccccc4c3cc2c1`, the half-maximal activity concentration (AC50) was 3.22 µM (active).

Regarding `COc1ccc2cc3[n+](cc2c1OC)CCc1cc2c(cc1-3)OCO2`, the AC50 was 0.106 µM (active). As to `CC(C)(C)NCC(O)c1cc(O)cc(O)c1` (stereo not given), the call was inactive.

For the origin of these results see PubChem BioAssay (EPA / NIEHS).
